Consider eight compounds from PubChem BioAssay (EPA / NIEHS).

Calls of active or inactive are those of the source. Rule for the calls: active = hit-call score of the fitted dose curve at least 0.9, where 1 is the maximum; inactive = score below 0.9.

Conditions in all cases: mRNA level, 48 h; actives raise or lower the signal
Read-out in assay [1]: Ezrin (EZR), EZR (gene 7430)
The assay can be described thus: LTEA_HepaRG_EZR: Life Technologies and Expression Analysis (LTEA) Assay for Ezrin (EZR) using HepaRG (AID 2283491). In outline: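 EZR transcript levels came from Fluidigm qRT-PCR and were normalized to three housekeeping genes after 48 h chemical exposure of HepaRG cells. Dosing used an 8-point half-log series with a 100 uM top concentration in 0.5% DMSO, tested in duplicate; both directions were fitted versus vehicle.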

Read-out in assay [2]: Cytochrome P450 3A7 (Homo sapiens) (UniProt P24462)
The assay can be described thus: LTEA_HepaRG_CYP3A7: Life Technologies and Expression Analysis (LTEA) Assay for CYP3A7 using HepaRG (AID 2283492). In outline:
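CYP3A7 transcript measured by qRT-PCR (ACTB, GAPDH, POLR2A normalization) after 48 h chemical exposure of HepaRG cells in duplicate. Eight half-log concentrations, maximum 100 uM, 0.5% DMSO vehicle; bidirectional curve fitting against DMSO baseline.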

Read-out in assay [3]: CYP3A5 (gene 1577)
The assay can be described thus: LTEA_HepaRG_CYP3A5: Life Technologies and Expression Analysis (LTEA) Assay for CYP3A5 using HepaRG (AID 2283493). In outline: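 Differentiated HepaRG cells in serum-free induction medium were dosed 48 h with test chemicals (8-point half-log series, top 100 uM, 0.5% DMSO, duplicate). CYP3A5 mRNA measured by qRT-PCR, normalized to ACTB, GAPDH, POLR2A; bidirectional fit versus DMSO.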

Read-out in assay [4]: Fatty Acid-Binding Protein 1 (FABP1), FABP1 (gene 2168)
Nature of the assay: LTEA_HepaRG_FABP1: Life Technologies and Expression Analysis (LTEA) Assay for Fatty Acid-Binding Protein 1 (FABP1) using HepaRG (AID 2283494). In outline:
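Differentiated human HepaRG cells were exposed in duplicate for 48 h in serum-free induction medium to 8-point half-log concentration series topping at 100 uM in 0.5% DMSO. FABP1 mRNA measured by TaqMan qRT-PCR, normalized to ACTB/GAPDH/POLR2A; bidirectional fit versus DMSO.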

Read-out in assay [5]: Cytochrome P450 4A22 (Homo sapiens) (UniProt Q5TCH4)
The assay can be described thus: LTEA_HepaRG_CYP4A22: Life Technologies and Expression Analysis (LTEA) Assay for Cytochrome P450 4A22 (CYP4A22) using HepaRG (AID 2283495). In outline: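 Gene expression measured by qRT-PCR against three housekeeping genes (ACTB, GAPDH, POLR2A), with gain or loss fitted relative to 0.5% DMSO vehicle. HepaRG cultures received 48 h chemical treatment, top concentration 100 uM, half-log steps, duplicate wells.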

Read-out in assay [6]: Cytochrome P450 7A1 (Homo sapiens) (UniProt P22680)
Nature of the assay: LTEA_HepaRG_CYP7A1: Life Technologies and Expression Analysis (LTEA) Assay for Cytochrome P450 7A1 (CYP7A1) using HepaRG (AID 2283496). Put shortly:
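Gene expression endpoint in human HepaRG liver cells treated for 48 h with test chemicals (up to 100 uM, 0.5% DMSO). Values come from bidirectional concentration-response fitting versus DMSO.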

Read-out in assay [7]: Glutathione S-Transferase (GSTA2), GSTA2 (gene 2939)
Nature of the assay: LTEA_HepaRG_GSTA2: Life Technologies and Expression Analysis (LTEA) Assay for Glutathione S-Transferase (GSTA2) using HepaRG (AID 2283497). Put shortly:
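Human HepaRG cells, plated 48 h, then exposed in serum-free induction medium for 48 h to eight half-log concentrations up to 100 uM in 0.5% DMSO, duplicate. GSTA2 mRNA by qRT-PCR, normalized to ACTB/GAPDH/POLR2A; bidirectional fit versus DMSO.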

Read-out in assay [8]: Glutamate-cysteine ligase catalytic (GCLC), GCLC (gene 2729)
The assay can be described thus: LTEA_HepaRG_GCLC: Life Technologies and Expression Analysis (LTEA) Assay for Glutamate-cysteine ligase catalytic (GCLC) using HepaRG (AID 2283498). Put shortly:
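Differentiated human HepaRG cells, plated 48 h then switched to serum-free induction medium, were exposed in duplicate for 48 h to 8 half-log concentrations topping at 100 uM in 0.5% DMSO. GCLC mRNA was quantified by qRT-PCR against ACTB, GAPDH and POLR2A.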

Read-out in assay [9]: Glutamate-cysteine ligase regulatory (GCLM), GCLM (gene 2730)
Nature of the assay: LTEA_HepaRG_GCLM: Life Technologies and Expression Analysis (LTEA) Assay for Glutamate-cysteine ligase regulatory (GCLM) using HepaRG (AID 2283500). Put shortly: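 Differentiated human HepaRG cells exposed 48 h in serum-free induction medium to 8-point half-log concentrations (top 100 uM, 0.5% DMSO), in duplicate. GCLM mRNA quantified by qRT-PCR, normalized to ACTB, GAPDH, POLR2A; bidirectional fitting versus DMSO.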

Read-out in assay [10]: Glutathione S-transferase M3 (GSTM3), GSTM3 (gene 2947)
The assay can be described thus: LTEA_HepaRG_GSTM3: Life Technologies and Expression Analysis (LTEA) Assay for Glutathione S-transferase M3 (GSTM3) using HepaRG (AID 2283501). In outline:
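GSTM3 transcript levels came from Fluidigm TaqMan qRT-PCR normalized to three housekeeping genes, fitted in both directions against DMSO. HepaRG cultures received chemicals for 48 h in serum-free induction medium (0.5% DMSO), 8 half-log concentrations up to 100 uM, duplicate.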

Read-out in assay [11]: Hypoxia-inducible factor 1-alpha (Homo sapiens) (UniProt Q16665)
Nature of the assay: LTEA_HepaRG_HIF1A: Life Technologies and Expression Analysis (LTEA) Assay for Hypoxia-inducible factor 1 (HIF1A) Trancription factor using HepaRG (AID 2283503). In outline: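 HepaRG, 48 h exposure, 8-pt half-log series from 100 uM, 0.5% DMSO vehicle, duplicates. Readout: HIF1A transcript by qRT-PCR (Fluidigm array), housekeeping-normalised. Bidirectional curve fit vs DMSO baseline.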

Read-out in assay [12]: 3-Hydroxy-3-Methylglutaryl-CoA Synthase 2 (HMGCS2), HMGCS2 (gene 3158)
Nature of the assay: LTEA_HepaRG_HMGCS2: Life Technologies and Expression Analysis (LTEA) Assay for 3-Hydroxy-3-Methylglutaryl-CoA Synthase 2 (HMGCS2) using HepaRG (AID 2283504). Put shortly: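 Readout is HMGCS2 transcript by qRT-PCR, housekeeping-normalised (ACTB/GAPDH/POLR2A) and fitted bidirectionally against 0.5% DMSO. Differentiated HepaRG cells received chemicals 48 h, duplicate wells, eight half-log concentrations topping at 100 uM.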

Read-out in assay [13]: Insulin Like Growth Factor 1 (IGF1), IGF1 (gene 3479)
The assay can be described thus: LTEA_HepaRG_IGF1: Life Technologies and Expression Analysis (LTEA) Assay for Insulin Like Growth Factor 1 (IGF1) using HepaRG (AID 2283506). In outline:
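Differentiated human HepaRG cells were dosed for 48 h in serum-free induction medium with 0.5% DMSO, eight half-log concentrations up to 100 uM, in duplicate. IGF1 mRNA was quantified by qRT-PCR normalized to ACTB, GAPDH, POLR2A; bidirectional fitting versus DMSO.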

Read-out in assay [14]: Intercellular Adhesion Molecule 1 (ICAM1), ICAM1 (gene 3383)
The assay can be described thus: LTEA_HepaRG_ICAM1: Life Technologies and Expression Analysis (LTEA) Assay for Intercellular Adhesion Molecule 1 (ICAM1) using HepaRG (AID 2283507). Put shortly:
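ICAM1 transcript levels measured by qRT-PCR, normalized to three housekeeping genes (ACTB, GAPDH, POLR2A), after 48 h chemical exposure of HepaRG cells. Duplicate eight-point half-log series from 100 uM in 0.5% DMSO; gain or loss fitted against vehicle.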

Read-out in assay [15]: Insulin-like growth factor-binding protein 1 (IGFBP1), IGFBP1 (gene 3484)
The assay can be described thus: LTEA_HepaRG_IGFBP1: Life Technologies and Expression Analysis (LTEA) Assay for Insulin-like growth factor-binding protein 1 (IGFBP1) using HepaRG (AID 2283508). Put shortly:
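Read-out is qRT-PCR transcript level normalized to three housekeeping genes, fitted in both directions against 0.5% DMSO. Differentiated HepaRG cells received eight half-log concentrations (top 100 uM) in duplicate for 48 h in serum-free induction medium.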

Read-out in assay [16]: growth arrest and DNA damage 45 (GADD45G), GADD45G (gene 10912)
Nature of the assay: LTEA_HepaRG_GADD45G: Life Technologies and Expression Analysis (LTEA) Assay for growth arrest and DNA damage 45 (GADD45G) using HepaRG (AID 2283499). Put shortly:
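GADD45G transcript level by qRT-PCR (housekeeping-normalized: ACTB, GAPDH, POLR2A) after 48 h chemical treatment of a single HepaRG lot in serum-free induction medium; eight-point half-log series up to 100 uM in 0.5% DMSO, duplicates, up- or down-regulation scored.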

Read-out in assay [17]: Heat shock 70 kDa protein 1 (HSPA1A), gene 3303
Nature of the assay: LTEA_HepaRG_HSPA1A: Life Technologies and Expression Analysis (LTEA) Assay for Heat shock 70 kDa protein 1 (HSPA1A) using HepaRG (AID 2283502). In outline: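 Differentiated human HepaRG cells in serum-free induction medium were exposed in duplicate for 48 h to eight concentrations (top 100 uM, half-log steps, 0.5% DMSO). HSPA1A mRNA was quantified by qRT-PCR, normalized to ACTB, GAPDH and POLR2A, and fitted bidirectionally against DMSO.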

Read-out in assay [18]: HGF (gene 3082)
Nature of the assay: LTEA_HepaRG_HGF: Life Technologies and Expression Analysis (LTEA) Assay for Hepatocyte Growth Facto (HGF) using HepaRG (AID 2283505). Put shortly:
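HGF transcript was quantified by TaqMan qRT-PCR against three housekeeping genes after 48 h treatment of HepaRG cells. Exposure ran in duplicate over eight half-log steps topping at 100 uM in 0.5% DMSO vehicle.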

Read-out in assay [19]: Early growth response protein 1 (EGR1) transcription factor, EGR1 (gene 1958)
Nature of the assay: LTEA_HepaRG_EGR1: Life Technologies and Expression Analysis (LTEA) Assay for Early growth response protein 1 (EGR1) transcription factor using HepaRG (AID 2283490). Put shortly:
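Differentiated human HepaRG cells in serum-free induction medium were exposed in duplicate for 48 h to eight concentrations (top 100 uM, half-log steps) in 0.5% DMSO. EGR1 mRNA was quantified by qRT-PCR, normalized to ACTB, GAPDH and POLR2A, and fitted bidirectionally versus DMSO.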

Cytochrome P450 3A7 (Homo sapiens), sequence (P24462 whole entry, looked up): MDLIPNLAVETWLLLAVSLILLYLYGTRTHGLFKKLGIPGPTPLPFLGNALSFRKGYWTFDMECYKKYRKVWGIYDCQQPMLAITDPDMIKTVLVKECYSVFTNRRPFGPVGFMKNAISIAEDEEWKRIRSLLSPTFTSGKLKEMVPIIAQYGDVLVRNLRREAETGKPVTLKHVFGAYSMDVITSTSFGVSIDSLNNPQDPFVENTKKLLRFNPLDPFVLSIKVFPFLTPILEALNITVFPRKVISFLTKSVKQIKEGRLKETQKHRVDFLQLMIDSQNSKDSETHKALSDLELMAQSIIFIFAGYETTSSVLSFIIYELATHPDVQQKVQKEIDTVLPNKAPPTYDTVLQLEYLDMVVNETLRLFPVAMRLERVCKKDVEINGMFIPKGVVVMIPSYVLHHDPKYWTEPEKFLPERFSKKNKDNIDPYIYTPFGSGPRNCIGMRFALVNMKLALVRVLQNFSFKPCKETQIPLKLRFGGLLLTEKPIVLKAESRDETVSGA
Hypoxia-inducible factor 1-alpha (Homo sapiens), sequence (Q16665 whole entry, looked up): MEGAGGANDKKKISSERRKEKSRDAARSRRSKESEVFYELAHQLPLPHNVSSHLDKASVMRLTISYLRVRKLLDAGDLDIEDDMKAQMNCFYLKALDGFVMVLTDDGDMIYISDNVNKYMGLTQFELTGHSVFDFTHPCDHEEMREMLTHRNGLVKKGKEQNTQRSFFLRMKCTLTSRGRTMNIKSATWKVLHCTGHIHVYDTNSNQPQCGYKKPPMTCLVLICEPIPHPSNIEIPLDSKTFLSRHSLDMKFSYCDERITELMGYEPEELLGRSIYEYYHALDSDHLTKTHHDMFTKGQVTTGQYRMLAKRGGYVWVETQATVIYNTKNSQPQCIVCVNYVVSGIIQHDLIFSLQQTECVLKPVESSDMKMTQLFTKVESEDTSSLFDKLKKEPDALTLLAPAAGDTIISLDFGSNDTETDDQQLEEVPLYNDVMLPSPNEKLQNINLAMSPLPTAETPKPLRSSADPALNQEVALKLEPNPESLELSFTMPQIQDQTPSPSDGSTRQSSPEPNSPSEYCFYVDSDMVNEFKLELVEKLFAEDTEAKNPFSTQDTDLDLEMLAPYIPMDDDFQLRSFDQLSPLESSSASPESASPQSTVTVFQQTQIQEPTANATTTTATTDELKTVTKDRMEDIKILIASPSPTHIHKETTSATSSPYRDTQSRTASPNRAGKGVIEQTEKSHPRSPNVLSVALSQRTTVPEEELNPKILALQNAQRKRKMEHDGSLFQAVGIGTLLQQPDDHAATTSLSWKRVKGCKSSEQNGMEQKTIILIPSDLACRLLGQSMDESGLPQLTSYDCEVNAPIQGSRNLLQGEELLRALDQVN

As for `CCCCCCCCCCO`, the compound was classed as inactive in assay [1], in [2], in [3], in assay [4], in assay [5] and in assay [6]. Further, the call in [7], in assay [8], in [9], in assay [10], in assay [11] and in assay [12] was inactive. For the same compound, the outcome in [13], in [14] and in assay [15] was inactive.

On to `CCCCCC(=O)O`, for which the compound was called inactive in [1], in assay [2], in [3], in assay [4], in assay [5] and in assay [6]. Besides, the result in assay [7], in assay [8], in [16], in assay [9], in assay [10] and in [17] was inactive. Besides, the call in [11], in [12], in assay [18], in [13] and in assay [15] was inactive.

Turning to `CCOC(=O)C(C)(C)Oc1ccc(Cl)cc1`, the result in assay [1], in assay [2], in [3], in assay [4], in assay [6] and in assay [7] was inactive. The call in assay [8], in assay [9], in [10], in [18], in assay [13] and in [14] was inactive. Also, in [15], the compound was classed as inactive. For the same compound, the AC50 in [5] was 25.7 µM (active); in assay [12], 9.92 µM (active).

As to `Cc1ccc(C)c(O)c1C`, the compound was called inactive in [1], in assay [2], in [3], in [4], in assay [5] and in [6]. The call in assay [7], in assay [8], in assay [9], in assay [10], in assay [11] and in assay [12] was inactive. In addition, the compound was called inactive in [13] and in assay [15].

Consider `Nc1ccc(S(=O)(=O)c2ccc(N)cc2)cc1`, for which the result in [1], in [2], in assay [3], in assay [4], in [5] and in assay [6] was inactive. The call in [7], in assay [8], in [16], in assay [9], in [10] and in [17] was inactive. The compound was classed as inactive in assay [12], in assay [13] and in assay [15].

Take `CCCCCCOCCO`: the compound was classed as inactive in assay [1], in assay [2], in assay [3], in [4], in assay [5] and in assay [6]. In addition, the compound was called inactive in assay [7], in [8], in [16], in assay [9], in assay [10] and in assay [11]. Moreover, the compound was classed as inactive in assay [12], in [18], in assay [13], in [14] and in assay [15].

As to `COc1cc(-c2nc(NC(=O)c3cc4cc(C)cc(C)c4n3CC(=O)O)sc2CCC2CCCCC2)c(OC)cc1Cl`, the AC50 is 19.8 µM (active) in assay [1]; 7.24 µM (active) in [2]; 9.6 µM (active) in [3]; 4.12 µM (active) in assay [4]; 6.57 µM (active) in assay [5]; 4.44 µM (active) in assay [6]. Moreover, the AC50 is 7.06 µM (active) in assay [7]; 14 µM (active) in assay [8]; 19.4 µM (active) in assay [9]; 3.86 µM (active) in assay [10]; 11.1 µM (active) in assay [17]; 11 µM (active) in assay [11]. For the same compound, the AC50 in [12] was 6.61 µM (active); in assay [18], 6.32 µM (active); in assay [13] it was 6.45 µM (active); in assay [15], 3.83 µM (active). Moreover, the compound was called inactive in assay [14].

For the compound `COC(=O)c1ccc(O)cc1`, the result in [19], in assay [1], in assay [2], in [3], in assay [4] and in assay [5] was inactive. Also, the compound was called inactive in assay [6], in [7], in [8], in assay [9], in assay [10] and in assay [11]. The result in assay [12], in assay [13] and in assay [15] was inactive.
